Measured values reported in PubChem BioAssay (EPA / NIEHS).
Records with an inconclusive call do not appear. Calls of active or inactive are those of the source. The calls were made as follows: active = hit-call score of the fitted dose curve at least 0.9, where 1 is the maximum; inconclusive = response in the unintended direction; inactive = score below 0.9.

target: human Serotonin, 5-Hydroxytryptamine Receptor 6 (5HT6), HTR6 (gene 3362) (UniProt P50406); experiment: NVS_GPCR_h5HT6: NovaScreen (NVS) G Protein-Coupled Receptor Assay for human Serotonin, 5-Hydroxytryptamine Receptor 6 (5HT6) (AID 2283253)
Sequence (P50406 whole entry, looked up): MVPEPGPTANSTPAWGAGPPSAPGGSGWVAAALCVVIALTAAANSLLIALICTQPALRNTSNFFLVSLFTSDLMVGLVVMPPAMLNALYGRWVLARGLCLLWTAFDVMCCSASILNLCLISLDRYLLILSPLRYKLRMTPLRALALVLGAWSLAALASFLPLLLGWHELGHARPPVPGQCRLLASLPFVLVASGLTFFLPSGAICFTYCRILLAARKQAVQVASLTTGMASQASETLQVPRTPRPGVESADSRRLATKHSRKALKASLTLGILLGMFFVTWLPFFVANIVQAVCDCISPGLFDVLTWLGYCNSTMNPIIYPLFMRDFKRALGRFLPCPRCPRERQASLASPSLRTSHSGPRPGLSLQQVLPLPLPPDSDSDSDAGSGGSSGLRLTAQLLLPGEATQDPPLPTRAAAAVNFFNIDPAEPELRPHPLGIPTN
Procedure, shortened: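 Radioligand binding to 5HT6 in HEK293-derived membranes, cell-free, 1 h after dosing; bound ligand measured by filter-based scintillation counting. Primary screen in duplicate at 25 uM; actives retested in concentration series.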

AC50, active:
CC[C@H](NC(=O)c1cc(F)ccc1NS(=O)(=O)c1cccc2cccnc12)c1ccccc1 1.31 µM
CN(C)c1ccc(C(=C2C=CC(=[N+](C)C)C=C2)c2ccc(N(C)C)cc2)cc1 13.9 µM
CCOC(=O)O[C@H](C)OC(=O)c1ccc2c(c1)cc(C(=O)NC1CCN(C(C)C)CC1)n2Cc1cc(-c2ccc(Cl)s2)on1 7.12 µM
CN(C)C(=O)C1(N2CCCCC2)CCN(CC[C@@]2(c3ccc(Cl)c(Cl)c3)CN(C(=O)c3ccccc3)CCO2)CC1 23.6 µM
NCc1cccc(C2CCN(C(=O)c3ccc(C#Cc4ccccc4F)o3)CC2)c1 8.69 µM
CCN(CC)C(=O)c1cc(S(=O)(=O)Cc2ccccc2)c(N2CCC(c3ccccc3)CC2)cc1N(CC)CCN(C)C 0.971 µM
CN(C[C@@H](CC[N+]12CCC(C3CCCCC3)(CC1)CC2)c1ccc(Cl)c(Cl)c1)C(=O)c1cc(C(F)(F)F)cc(C(F)(F)F)c1 10.5 µM
